Screening data (PubChem)
Anthrax LF prot: blocks Bacillus anthracis lethal factor protease. AID 588501. multiplex microsphere protease cleavage assay, LF. inhibition, % at 10 µM. P15917. hit rate 0.12% among 360,000
BoNT A protease: inhibitors of Botulinum neurotoxin A light chain protease | multiplex microsphere protease substrate cleavage, flow cytometry | inhibition, % at 10 µM | hit rate 0.17% among 360,000
SARS 3CLpro inh: SARS-CoV 3CLpro protease inhibition | P0C6X7 | recombinant SARS-CoV 3CLpro, quenched FRET peptide cleavage | inhibition, % at 6 µM | hit rate 0.14% among 290,000 | AID 1706; in the data active = inhibition above about 12%
CCHF vOTU inh: CCHFV vOTU protease inhibition | Pep-AMC fluorescence | inhibition, % at 11.5 µM | hit rate 0.55% among 370,000; in the data active = inhibition above about 30%
BoNT-F LC inh: blocks Botulinum neurotoxin F light chain protease; Multiplex microsphere protease cleavage assay, flow cytometry; inhibition, % at 10 µM; hit rate 0.22% among 360,000; AID 588497; in the data active = inhibition above about 35%, passing the limit was not always enough; inconclusive = no clear call, values can overlap the other calls
Bead autofluor: counter-screen for toxin protease inhibitors: compound fluorescence | compound autofluorescence counterscreen, microsphere flow cytometry; hits give high values | hit rate 3.1% among 360,000 | fluorescence intensity (concentration not given with the values); in the data active = fluorescence intensity above about 16000; inconclusive = no clear call, values can overlap the other calls
Each line names hits and unclear results; the compound was inactive in the other large screens. Hits are enriched below; roughly 3.9% of the tested compounds scored in any of these assays. Rule as the data show it, unless noted: active = inhibition above about 30%; inconclusive = no clear call, values can overlap the other calls; inactive = below that.

CCOC(=O)c1nn(-c2ccccc2C)c(=O)c2c(N)scc12	none
Cc1ccc(NS(=O)(=O)c2c(C(=O)N3CCCC3)c(C)n(C)c2C)cc1	none
CCCS(=O)(=O)c1c(S(=O)(=O)CCC)c2c(N)cccn2c1C(=O)c1ccccc1	BoNT A protease inconclusive, Bead autofluor 16615
CCOC(=O)[C@]12CCCCC/C=C\1N(CCc1ccc(Cl)cc1)C(=O)[C@H]2CC(=O)N1CCCC1	none (no result: Anthrax LF prot, BoNT A protease, SARS 3CLpro inh, BoNT-F LC inh, Bead autofluor)
C=Cc1ccc(Cn2nc(-c3ccccc3)ccc2=O)cc1	none
O=C(CSC1=NCCS1)Nc1ccc(S(=O)(=O)NC2CCCCC2)cc1	none
Cc1ccc(S(=O)(=O)c2cc3c(=O)n4ccccc4nc3n(C)c2=N)cc1	Bead autofluor 18992
O=C(Cn1cnc2ccccc2c1=O)Nc1nnc(SCc2ccc(Cl)cc2)s1	none
CC(=O)NC(Cc1ccc(F)cc1)C(=O)NC1CCN(c2ncccc2[N+](=O)[O-])CC1 (centres undefined)	none
Cc1ccc(S(=O)(=O)N2C(=O)CCC2C(=O)O/N=C(\N)c2ccccc2)cc1 (centres undefined)	none
O=C1C2C3C=CC(C2C(=O)N1CCCO)C1C2C(=O)N(CCCO)C(=O)C2C31 (centres undefined)	Bead autofluor 21305
O=C(Nc1ccc(F)cc1)c1cnc(-c2ccccc2)nc1-c1ccccc1	BoNT A protease inconclusive, Bead autofluor 18660
COC(=O)NC1CSCC1OC(=O)c1ccc(Br)cc1 (centres undefined)	BoNT A protease inconclusive, Bead autofluor 22183
COC(=O)[C@H](C)NC(=O)NCc1ccco1	Bead autofluor 20251 (no result: CCHF vOTU inh)
CCOC(=O)c1ccc(NC(=O)CSc2nnc(SCc3cccc4ccccc34)s2)cc1	none (no result: Anthrax LF prot, BoNT A protease, SARS 3CLpro inh, BoNT-F LC inh, Bead autofluor)
CCc1cc(-c2n[nH]c(=S)n2C(C)c2ccccc2)cs1 (centres undefined)	Bead autofluor 21656
O=C(c1cc2cc([N+](=O)[O-])ccc2oc1=O)N1CCN(c2ncccn2)CC1	BoNT-F LC inh 37.8
CNC(=O)N(C1=NCC(C)S1)c1ccc(F)cc1F (centres undefined)	BoNT A protease inconclusive, Bead autofluor 23465
COc1ccc(-n2c(SCC(=O)Nc3ccc(OCc4ccccc4)cc3)nnc2-c2ccc(C)cc2)cc1	none (no result: Anthrax LF prot, BoNT A protease, SARS 3CLpro inh, BoNT-F LC inh, Bead autofluor)
CCOC(=O)c1sc(NC(=O)C2C3C=CC(C3)C2C(=O)O)nc1C (centres undefined)	Bead autofluor 23393
CCN(CC)CCCOC(=O)C(OC(C)C)(c1ccccc1)c1ccccc1	BoNT A protease 36, BoNT-F LC inh 43, Bead autofluor inconclusive
COc1cccc(N2CC(C(=O)OC(C)C(=O)c3ccccc3)CC2=O)c1 (centres undefined)	BoNT A protease inconclusive, Bead autofluor 22234
CC1(C)NC(=O)N(CCCCOc2ccc(Br)cc2Cl)C1=O	Bead autofluor inconclusive
O=C(O)c1cccc(COc2ccccc2Cl)c1	Bead autofluor 22141 (no result: SARS 3CLpro inh)
COC(=O)c1ccccc1NC(=O)C1CCC(=O)N1S(=O)(=O)c1ccc(C)cc1 (centres undefined)	BoNT A protease inconclusive, Bead autofluor 16363
NS(=O)(=O)c1ccc(Nc2nc(-c3ccc(O)cc3)cs2)cc1	Bead autofluor 21481
COc1cc2c(cc1OC)C(c1ccc(-c3ccc(Cl)cc3Cl)o1)=NCC2	BoNT A protease inconclusive, Bead autofluor inconclusive
CCC[C@@H](/C=C/C(=O)OC(C)(C)C)Sc1ccccc1OC	none (no result: Anthrax LF prot, BoNT A protease, SARS 3CLpro inh, BoNT-F LC inh, Bead autofluor)
O=C1Cc2cc(S(=O)(=O)N3CCN(c4cccc(Cl)c4)CC3)ccc2N1	none
CC(C)C(NC=C1C(=O)OC(C)(C)OC1=O)C(=O)O (centres undefined)	BoNT A protease inconclusive, Bead autofluor 16608
COc1ccc(N2C(=O)CC(N3CCC(c4nc5ccccc5[nH]4)CC3)C2=O)cc1 (centres undefined)	BoNT A protease inconclusive, Bead autofluor 22767
CCOC(=O)C1CCN(Cc2ccc(Cl)c(Cl)c2)CC1	none
CCc1cc(C(=O)OC)c(NC(=O)CC2NCCNC2=O)s1 (centres undefined)	BoNT A protease inconclusive, Bead autofluor 21532
CC(=NCc1ccc(F)cc1)c1c(O)n(C)c(=O)n(C)c1=O	BoNT A protease inconclusive, Bead autofluor 19909
CSc1nnnn1-c1c(C)cccc1C	none
Cc1ccc(S(=O)(=O)NCC(C)NC(=O)CN2CCOCC2)cc1 (centres undefined)	none
Cc1cn(C(=O)c2ccccc2)c(=S)n1-c1ccc(Cl)cc1	Bead autofluor 17230
CCn1c(COc2ccc(C)cc2)nc2ccccc21	none
CCOC(=O)c1nnc(-c2ccccc2)nc1NCc1ccccc1	Bead autofluor 24408
COc1cc(C(=O)NCc2nnc(SCC(=O)N3CCCc4ccccc43)o2)cc(OC)c1OC	none
COc1ccc(Nc2nc(N)nc(CSc3nncn3C)n2)cc1	Bead autofluor 16635
COc1cccc(Cn2cnc3c(N)c(C)c(C)cc32)c1	none
COc1cc(C2CC(=O)c3cnc(NC(=O)COc4ccccc4)nc3C2)cc(OC)c1OC (centres undefined)	Bead autofluor 21520
Cc1cc(NC(=O)CSc2nnc(-c3ccc(S(=O)(=O)N4CCCC4)cc3)n2C)no1	none
O=[N+]([O-])c1ccc(Cl)c(/C=N/NC(=S)Nc2ccccc2)c1	BoNT A protease inconclusive, Bead autofluor 16957
Cc1ccc(NC(=O)c2cc(NC(=O)C3CC=CCC3C(=O)O)ccc2N2CCOCC2)cc1 (centres undefined)	none
O=C(NCCc1ccc(F)cc1)c1ccc2c(c1)ncn2C1CCCCC1	none (no result: Anthrax LF prot, BoNT A protease, SARS 3CLpro inh, BoNT-F LC inh, Bead autofluor)
COc1ccc(C)cc1NC(=O)C1CC(=O)OC12CCCCC2 (centres undefined)	Bead autofluor 22901
Cc1ccc(S(=O)(=O)N/N=C/c2cccc([N+](=O)[O-])c2)cc1	none
O=C1C2ON(c3ccccc3)C(c3ccncc3)C2C(=O)N1c1ccccc1 (centres undefined)	Bead autofluor 20412
Cc1cccc(-c2nnc(NC(=O)c3ccc(Cl)cc3)o2)c1	Bead autofluor 16877
CC(C)c1nc2sc3c(SCCN(C)C)ncnc3c2c2c1CCC2	BoNT-F LC inh inconclusive (no result: SARS 3CLpro inh)
COc1ccc(C(=O)N2CCN(C)C(=O)[C@@H]2C)cc1OC1CCN(C(C)C)CC1	none
CCOc1ccc(-n2c(SCC(=O)Nc3ccccc3-c3ccccc3)nnc2-c2cccs2)cc1	none (no result: Anthrax LF prot, BoNT A protease, SARS 3CLpro inh, BoNT-F LC inh, Bead autofluor)
Cc1[nH]c2ccccc2c1/C=C(\C#N)C(=O)NC(C)c1ccccc1 (centres undefined)	Bead autofluor 22234
CCCCn1c(O)c(C(C)=NCc2ccc(F)cc2)c(=O)[nH]c1=O	Bead autofluor 23819
Cc1ccc(C(C(=O)NC2CCCCC2)N(C(=O)c2csnn2)C2CCCC2)o1 (centres undefined)	Bead autofluor 22165
COc1ccc2c(c1)CCc1c(C(=O)NCCc3ccc(OC)c(OC)c3)noc1-2	none
CCN(CC(=O)Nc1ccc(NC(C)=O)cc1)C(=O)C1(c2ccccc2)CC1	none (no result: SARS 3CLpro inh)
O=C(NC1(C(F)(F)F)Oc2ccccc2O1)N1CCC2(CC1)OCCO2	Bead autofluor 21302
CCc1ccc(/C=N\n2cnnc2)cc1	Anthrax LF prot inconclusive, BoNT-F LC inh 45.4
